# MITF inh: MITF inhibitors, primary screen, biochemical, AlphaScreen, human. Microphthalmia-associated transcription factor (Homo sapiens), O75030. AlphaScreen MITF homodimerization, bead proximity signal. inhibition, % at 2.6 µM. 0.91% of 650,000 active; in the data active = inhibition above about 50%;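 note: 0% = vehicle wells with protein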
# GPR151 activ: activators of human GPR151, primary screen, cell-based, PathHunter beta-arrestin, luminescence; G-protein coupled receptor 151 (Homo sapiens), Q8TDV0; activation, % at 11.2 µM; PathHunter beta-arrestin GPR151 cells; AID 1508602, 2020; 1% of 650,000 active; in the data active = activation above about 4.9%;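 note: 0% = median of compound wells and 100% = cells with positive control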
# TEAD-YAP inh: TEAD-YAP interaction inhibition, primary screen, TEAD-YAP interaction inhibitor project, luminescence, HEK-TIYL cells; AID 1259422, 2018; inhibition, % at 9.12 µM; 1.4% of 640,000 active; TEAD-Gal4/YAP UAS-luciferase luminescence; in the data active = inhibition above about 32%;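 note: 0% = median of test compound wells and 100% = reference inhibitor wells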
# FBW7 act: FBW7 E3 ligase activators, primary screen, biochemical, AlphaScreen, human; F-box/WD repeat-containing protein 7 (Homo sapiens), Q969H0; AlphaScreen FBW7–phospho-cyclin E peptide binding, activator screen; normalized activity (activation), % at 26.1 µM; 0.13% of 650,000 active; in the data active = normalized activity above about 1.9%;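 note: purified mutant Fbw7 with reduced substrate affinity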
# Target sequence (Q969H0 whole entry, looked up): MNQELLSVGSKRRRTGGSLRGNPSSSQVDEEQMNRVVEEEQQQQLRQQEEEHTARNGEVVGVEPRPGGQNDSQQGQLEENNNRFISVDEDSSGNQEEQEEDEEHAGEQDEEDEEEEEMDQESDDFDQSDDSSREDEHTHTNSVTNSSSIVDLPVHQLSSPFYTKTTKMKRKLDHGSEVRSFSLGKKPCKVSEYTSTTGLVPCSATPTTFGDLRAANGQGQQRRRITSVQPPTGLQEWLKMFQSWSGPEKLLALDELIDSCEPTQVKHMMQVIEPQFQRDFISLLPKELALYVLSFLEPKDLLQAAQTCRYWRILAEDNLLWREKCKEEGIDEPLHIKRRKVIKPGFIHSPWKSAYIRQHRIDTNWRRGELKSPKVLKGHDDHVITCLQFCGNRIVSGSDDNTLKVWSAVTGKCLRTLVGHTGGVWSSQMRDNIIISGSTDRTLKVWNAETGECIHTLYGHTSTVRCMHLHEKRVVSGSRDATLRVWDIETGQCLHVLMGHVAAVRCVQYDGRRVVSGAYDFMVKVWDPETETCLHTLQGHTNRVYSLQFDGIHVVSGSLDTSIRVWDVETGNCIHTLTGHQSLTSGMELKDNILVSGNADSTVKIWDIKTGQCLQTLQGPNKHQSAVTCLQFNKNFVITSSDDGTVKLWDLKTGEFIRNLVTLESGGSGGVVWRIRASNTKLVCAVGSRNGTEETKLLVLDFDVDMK
# The depositor's hits bear a star. Sampled rows, rich in hits. Any-hit rate of the full collection: about 3.5%.
SMILES,MITF inh,GPR151 activ,TEAD-YAP inh,FBW7 act
CCOc1ccc(N2C(=O)NC(=O)/C(=C\c3ccc(O)c(OC)c3)C2=O)cc1,14,1,3,0
CCCCN(C(=O)CCl)C1CCS(=O)(=O)C1 (stereo not drawn),6,2,73*,0
COc1ccc2c(c1)C(=NN=C(N)N)c1cc(OC)ccc1-2,-11,0,59*,0
O=C(CSc1nnc(-c2ccccc2O)n1-c1ccccc1)Nc1nccs1,2,-1,54*,0
CCCNc1ccnc(Nc2ccncc2)n1,3,-1,36*,0
Cc1ccc2nc(C3CCN(CC(=O)Nc4nccs4)CC3)[nH]c2c1,-3,0,-1,0
CCC(=O)N(/C=C1\Sc2ccccc2C1=O)c1ccc(C)cc1,6,-3,53*,0
COc1ccccc1NC1=C(Cl)C(=O)N(c2ccc(C)cc2)C1=O,10,2,-5,0
O=S(=O)(Nc1ccc(OCc2ccccc2)cc1)c1ccc(Br)cc1,0,1,-3,0
COc1ccc(CN2C[C@@H]3C[C@@H](c4ccccc4C)N4CCC[C@@]34C2=O)cc1,4,-2,-6,0
CCN(CC)CCNc1nc(=O)n2c(sc3ccccc32)c1C#N,-2,-1,0,0
CCOc1ccc(C(=O)NC(=S)Nc2ccccn2)cc1,13,-8,86*,1
O=C(/C=C/c1ccc2c(c1)OCO2)Nc1ncc(S(=O)(=O)c2ccc([N+](=O)[O-])cc2)s1,5,-1,6,0
CC(C)CCN1C(=O)CC(NNC(=O)c2cc3ccccc3cc2O)C1=O (stereo not drawn),-3,-1,4,0
O=c1cc(-c2ccccc2)oc2c(O)c(O)ccc12,11,-1,43*,0
COc1ccc(NS(=O)(=O)c2ccc(C)c(C)c2)cc1N1CCCC1=O,15,-1,8,1
CC(=O)Nc1ccc(Nc2nc(Nc3ccncn3)nc3c2ncn3-c2ccccc2)cc1,5,2,14,5.1*
O=[N+]([O-])c1cc(S(=O)(=O)N2CCOCC2)ccc1Sc1nc2ccccc2s1,12,2,0,0
Clc1ccc(-c2cn3c(n2)sc2ccccc23)cc1,-18,-2,31,2.7*
Cc1cc(S(=O)(=O)NCc2ccncc2)c(C)cc1Cl,17,0,17,0
Cc1ncn(-c2ccc(Nc3ncc4cccc(-c5cccc(N6CCOCC6)c5)c4n3)cc2)n1,16,0,39*,0
CC1CN(C)CCC1CCc1ccc(NC(=O)Cn2ncc3ccccc3c2=O)cc1 (stereo not drawn),-4,4,-1,0
CC(CNC(=O)c1ccc2c(c1)CC(c1nc3ccc(-c4ccnc(N)n4)cc3[nH]1)CO2)c1cccs1 (stereo not drawn),-6,1,45*,2.7*
Cc1[nH]ncc1-c1ccc2nc(C3COc4ccccc4C3)[nH]c(=O)c2c1 (stereo not drawn),17,-2,50*,1
C=CCN=C1NN=C(c2ccc3c(c2)OCCO3)CS1,7,0,51*,0
SMILES,MITF inh,GPR151 activ,TEAD-YAP inh,FBW7 act
CC(C)CCOC(=O)C[N+](C)(C)CCOC1CC2CCC1(C)C2(C)C (stereo not drawn),-13,0,37*,0
N#Cc1c(NC(=O)c2cc(Cl)ccc2[N+](=O)[O-])sc2c1CCC2,10,3,37*,0
O=c1c(O[C@@H]2O[C@H](CO)[C@@H](O)[C@H](O)[C@H]2O)c(-c2ccc(O)c(O)c2)oc2cc(O)cc(O)c12,61*,1,-2,0
Cc1nn(-c2ccc(F)cc2)c2sc(C(=O)NCc3ccc(S(N)(=O)=O)cc3)cc12,-1,0,40*,0
CCOc1ccc(NC(=S)NCCCN(C)C)cc1,5,1,1,0
CCCCONC(=O)Nc1ccccc1Cl,-1,2,-3,0
Oc1ccc(CCNc2nc(Nc3ccc(N4CCOCC4)cc3)nc3c2ncn3-c2ccsc2)cc1,19,-2,42*,0
NC(=O)/C(=N\O)c1nc(-c2ccc(Cl)cc2)cs1,21,-2,32*,0

# From PubChem BioAssay
